The values below come from PubChem BioAssay AID1851 (National Center for Advancing Translational Sciences (NCATS), 2009).

“And” between values parts separate entries of the source, which are not always exact repeats. Identical values can stand only once. The campaign covered roughly 16,000 compounds. About 4,000 (25%) were called active. Another 26% or so got no clear call; they are omitted. A selection follows. Unmarked numbers belong to inactive results. Calls come from the whole dose curve; as a rule, active = well fitted curve in the direction sought with a large enough effect; inconclusive = small, poorly fitted or top-dose-only effect, or effect the other way; inactive = no such curve, though single readings can be large or run the other way.
% is set by controls: 0 for no effect and ±100 for the full control effect.

The target in this test is Cytochrome P450 2C9 (Homo sapiens) (UniProt P11712). Kind of test: Cytochrome panel assay with activity outcomes. The conditions noted are these: recombinant CYP, pro-luciferin dealkylation, luminescence, p450-cyp2c9; series mostly up to 57.1 µM.
Sequence of Cytochrome P450 2C9 (Homo sapiens) (P11712 whole entry, looked up): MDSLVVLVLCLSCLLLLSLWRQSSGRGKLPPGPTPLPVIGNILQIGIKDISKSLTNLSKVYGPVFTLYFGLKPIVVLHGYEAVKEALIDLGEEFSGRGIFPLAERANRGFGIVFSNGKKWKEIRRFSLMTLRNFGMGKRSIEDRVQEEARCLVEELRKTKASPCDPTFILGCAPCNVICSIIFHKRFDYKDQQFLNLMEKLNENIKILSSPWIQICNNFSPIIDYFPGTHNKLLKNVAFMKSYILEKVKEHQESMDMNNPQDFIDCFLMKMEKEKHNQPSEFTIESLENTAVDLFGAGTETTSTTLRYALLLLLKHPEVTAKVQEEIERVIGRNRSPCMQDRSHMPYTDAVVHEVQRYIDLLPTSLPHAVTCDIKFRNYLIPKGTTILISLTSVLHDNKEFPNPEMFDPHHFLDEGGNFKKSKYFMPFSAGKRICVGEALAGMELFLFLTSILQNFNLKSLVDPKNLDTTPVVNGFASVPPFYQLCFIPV
With `Clc1ccccc1-c1ccc2ncnc(NC3CCNCC3)c2c1`, the activity, negative = inhibition is 20.4% [at 2.29 µM].
On to `COc1cccc(Cn2c(=O)c(-c3ccccc3)nc3cnc(N4CCN(C)CC4)nc32)c1`, for which the AC50 entry was “inactive”.
The same measure, in the same setting: under `CN(C(=O)CC(NC(=O)c1ccccc1)(c1ccccc1)c1ccccc1)c1ccccc1` stands 15.8 µM (active).
For `Cc1ccc(C)c(N2CCN(C(=O)c3ccc4nc(-c5ccco5)c(-c5ccco5)nc4c3)CC2)c1`, the AC50 is 7.08 µM (active).
Same read-out and setting: in the case of `COC(=O)[C@@]1(Cc2ccccc2)[C@H]2c3cc(C(=O)N(C)C)n(Cc4ccsc4Br)c3C[C@H]2CN1C(=O)c1ccccc1` it was 3.98 µM (active).
`O=C1C[C@@H](O)[C@@H](O)[C@H]2[C@@H]3C(=O)N(Cc4ccccc4)C(=O)[C@@H]3CC[C@H]12`: the activity, negative = inhibition was -2.13% [at 11.4 µM].
In the case of `COc1ncnc(NS(=O)(=O)c2ccc(N)cc2)c1OC`, the AC50 entry is “inactive”.
For `CCOC(=O)c1cnn(CCOC(=O)C(C)(C)C)c1NC(=O)C(C)(C)C`, the AC50 entry was “inactive”.
The same measure, in the same setting: in the case of `CCCc1nnc(NC(=O)CCC(=O)N2CCN(c3ccccn3)CC2)s1` it was “inactive”.
Still for that read-out and setting: in the case of `c1ccc2nc(C3=NCCN3)cnc2c1` it was “inactive”; in that of `Cc1ccc(Cl)c(Nc2ccccc2C(=O)O)c1Cl`, 7.94 µM (active) and 1.26 µM (active); in that of `CCC(=O)[C@@]1(C)[C@H](C)C[C@@H]2[C@@H]3CCC4=CC(=O)C=C[C@@]4(C)[C@H]3[C@H](O)C[C@]21C`, “inactive”.
Regarding `CC(C)(C)C(=O)NC(Nc1cccc2cccnc12)C(Cl)(Cl)Cl` (configuration not stated), the concentration at half-maximal activity (AC50) is 1.26 µM (active).
Consider `O[C@@H](c1cc(C(F)(F)F)nc2c(Cl)cc(Cl)cc12)[C@@H]1CCCCN1`, for which the activity, negative = inhibition is 0.514% [at 11.4 µM].
Regarding `O=C(Nc1nnc(CCS(=O)(=O)c2ccc(Br)cc2)s1)c1ccc([N+](=O)[O-])cc1`, the AC50 result is “inactive”.
Take `COc1ccccc1CNc1ccnc(-c2cccc(C#N)c2)n1`: the activity, negative = inhibition is -24.8% [at 2.29 µM].
Still for that read-out and setting: under `CO[C@@H]1COC(=O)CC=C[C@@H](C)[C@@H]2C=C[C@H](O)[C@@H](COC(=O)C/C=C\[C@H]1C)O2` stands 10.7% [at 11.4 µM].
The same measure, in the same setting: in the case of `O=C1[C@H]2[C@H]3[C@H](O)[C@H](O)C/C(=N/OCc4ccccc4)[C@H]3CC[C@@H]2C(=O)N1Cc1ccc2c(c1)OCO2` it was -16.6% [at 11.4 µM]; in that of `CC(C)(C)c1ccc(OC(=O)Nc2ccc(O)c(C(=O)O)c2)cc1`, -20.8% [at 11.4 µM].
For the molecule `Cc1ccc(OC(=O)c2cccc(C(=O)Oc3ccc(C)cc3)n2)cc1`, the AC50 result was “inactive”.
As for `Cc1ccc(N=Nc2c(N)[nH]n3c(=O)c4c(nc23)CCCC4)cc1`, the AC50 is 10 µM (active).
As for `CN(C)c1ccc(-c2ccc3ncnc(NC4CC4)c3c2)cc1`, the activity, negative = inhibition was 4.64% [at 2.29 µM].
For `CNC(=O)c1sc(-c2cccnc2)nc1C`, the AC50 entry was “inactive”.
`C[C@H]1C[C@H]2[C@H]3CCC4=CC(=O)C=C[C@@]4(C)[C@]3(F)[C@H](O)C[C@]2(C)[C@@]1(O)C(=O)COP(=O)(O)O`: the activity, negative = inhibition was 23.1% [at 11.4 µM].
For the molecule `CCOC(=O)C1=C(C)N=C2SC(C(=O)OC)=CC(=O)N2C1c1ccc(F)cc1` (configuration not stated), the AC50 is 7.08 µM (active).
Take `CCNc1ncc2nc(-c3ccccc3)c(=O)n(C3CC3)c2n1`: the AC50 result is “inactive”.
Still for that read-out and setting: under `Cc1noc(C)c1C(=O)N1CCC2(CCCN(C(c3ccccc3)c3ccccc3)C2)CC1` stands “inactive”.
In the case of `O=C(O)c1c2ccccc2cc2ccccc12`, the AC50 result was “inactive”.
The same measure, in the same setting: under `O=C(C(NS(=O)(=O)c1cccs1)c1ccccc1)N1CCN(c2ccccc2)CC1` (configuration not stated) stands 8.91 µM (active); under `Nc1nc2n[nH]nc2c(=O)[nH]1`, “inactive”.
The same measure, in the same setting: under `COC(=O)[C@@]1(Cc2ccccc2)[C@H]2c3cc(C(=O)N4CCCC4)n(CCN4CNCC4=O)c3C[C@H]2CN1C(=O)c1ccccc1` stands 2 µM (active).
Regarding `Cc1ccc(NC(=O)Cn2cnc3c(cnn3C(C)(C)C)c2=O)cc1`, the AC50 was 10 µM (active).
Turning to `Cn1cccc1C(=O)N1CCC[C@@]2(CCN(c3ccncc3)C2)C1`, the AC50 result is “inactive”.
As to `NC(=O)Nc1n[nH]c(-c2ccccc2)n1`, the activity, negative = inhibition was -4.69% [at 11.4 µM].
Regarding `FC(F)(F)c1ccccc1-c1nc(NC2CC2)c2ccccc2n1`, the activity, negative = inhibition was 12.1% [at 2.29 µM].
Take `O=C1O[C@@H]([C@H](O)[C@H](O)[C@H](O)CO)[C@@H](O)[C@@H]1O`: the activity, negative = inhibition is -8.59% [at 11.4 µM].
Take `CCOC(=O)n1c(=O)n(Cc2c(Cl)cccc2Cl)c2ccccc21`: the AC50 was 3.98 µM (active).
The same measure, in the same setting: in the case of `Cn1cc(-c2nc3cnc(N4CCNCC4)nc3n(C3CC3)c2=O)c2ccccc21` it was 3.98 µM (active).
`O=C1c2ccccc2C(=O)N1C[C@]1(C(=O)O)NCCS1(=O)=O`: the activity, negative = inhibition was -4.49% [at 11.4 µM].
In the case of `COCC(=O)N1CCC2(CC1)CCN(C(c1ccccc1)c1ccccc1)CC2`, the AC50 entry is “inactive”.
Still for that read-out and setting: in the case of `CC(=O)N1CCC2(CC1)CN(C(=O)Nc1cccc(C#N)c1)C2` it was “inactive”; in that of `Cc1ccc([N+](=O)[O-])cc1NC(=S)NC(=O)C(C)(C)C`, 0.708 µM (active); in that of `OC[C@@H]1NC[C@@H](O)[C@H]1O`, “inactive”.
`COc1ccccc1-c1cc(-n2ccnc2)ncn1`: the activity, negative = inhibition was -8.14% [at 2.29 µM].
The same measure, in the same setting: under `c1ccc2sc(SCCSc3nc4ccccc4s3)nc2c1` stands 23.1% [at 11.4 µM]; under `Cc1c(C(=O)O)nc(/C=C\C(=O)O)[nH]c1=O`, -11.9% [at 11.4 µM]; under `CCN(CC)CCN1C(=O)c2cccc3cc(N)cc(c23)C1=O`, 13.4% [at 11.4 µM].
The same measure, in the same setting: under `c1cncc(-c2ccc3ncnc(NCCN4CCOCC4)c3c2)c1` stands 23.6% [at 2.29 µM].
On to `CCCc1c(OCCCOc2ccc(OCC(=O)O)cc2)ccc(C(C)=O)c1O`, for which the AC50 is 10 µM (active).
For the molecule `N[C@@H](CSCc1ccccc1)C(=O)O`, the activity, negative = inhibition was 11.8% [at 11.4 µM].
On to `CC(C)OC(=O)CN1CCN(C2c3ccccc3-c3ccccc32)CC1`, for which the AC50 is 14.1 µM (active).
For `CC(=O)NCCNc1ncncc1-c1ccc(N(C)C)cc1`, the activity, negative = inhibition was -1.01% [at 2.29 µM].
As for `O=C(Nc1ccccc1)N1CCC2(CC1)CCN(C(=O)c1csnn1)CC2`, the AC50 result was “inactive”.
With `COCCNC(=O)CSc1nc2cc(OC)c(OC)cc2c(=O)n1Cc1ccco1`, the AC50 is 2.24 µM (active).
Turning to `Cn1cccc1C(=O)N1CCC2(CC1)CN(c1ccccn1)C2`, the AC50 entry is “inactive”.
Consider `O[C@@H]1[C@@H](OCc2ccccc2)OC[C@H](O)[C@@H]1O`, for which the activity, negative = inhibition is 0.912% [at 11.4 µM].
On to `c1ccc(CSCCc2ccncc2)cc1`, for which the AC50 was 0.316 µM (active).
On the same count and under the same terms, under `CN1[C@@H](CC(=O)c2ccccc2)CCC[C@@H]1C[C@@H](O)c1ccccc1` stands “inactive”.
On the same count and under the same terms, under `CC(=O)c1sc(N)c(C(=O)OC(C)C)c1C` stands 10 µM (active).
For `c1ccc(C[n+]2cccc(-c3cc4ccccc4[nH]3)c2)cc1`, the activity, negative = inhibition is -9.64% [at 11.4 µM].
As for `CN(C)CC(CN(C)C)c1ccccn1`, the activity, negative = inhibition was -2.56% [at 11.4 µM].
For the molecule `COc1ccc([N+](=O)[O-])cc1COc1ccc2c(-c3ccccc3)cc(=O)oc2c1`, the AC50 was 7.08 µM (active).
On to `O=c1c(CCc2ccccc2)nc2cnc(Oc3cccc(Cl)c3)nc2n1C[C@H]1CCCO1`, for which the AC50 is 6.31 µM (active).
Consider `CN=C(NC#N)NCCSC[C@H]1N=CN=C1C`, for which the AC50 result was “inactive”.
As for `Cc1ccc(C2=C(Cl)C(=O)C(c3ccc(C)cc3)=C(Cl)C2=O)cc1`, the AC50 is 1.58 µM (active).
Still for that read-out and setting: under `Cc1cc(C(=O)CSc2nnc(-c3ccccc3)o2)c(C)n1CC1COc2ccccc2O1` (configuration not stated) stands 3.55 µM (active); under `COCCN(C(=O)Nc1ccc(OC)cc1OC)C1CCN(C(C)=O)CC1`, “inactive”.
Regarding `O=C(C(Cc1ccccc1)N1C(=O)C2C3CCC(C3)C2C1=O)N1CCCCC1` (configuration not stated), the AC50 entry is “inactive”.
For the molecule `N#C/C(=C\c1cccs1)C(=O)NCC1CCCO1` (configuration not stated), the AC50 result was “inactive”.
For the molecule `O=C1CCCC=C1[C@@H](O)C1CCCCC1`, the activity, negative = inhibition is 14.2% [at 11.4 µM].
Same read-out and setting: in the case of `CN(C)c1ccc(-c2nccc(NCCN3CCOCC3)n2)cc1` it was 5.77% [at 2.29 µM]; in that of `CC(C)(N=NC(C)(C)C1=NCCN1)C1=NCCN1`, 3.47% [at 11.4 µM].
Regarding `CC1=NN(c2ccccc2)C(=O)[C@@H]1N=Nc1ccc(S(N)(=O)=O)cc1`, the activity, negative = inhibition is 3.33% [at 11.4 µM].
As to `O=C(O)CCNc1ccccc1C(=O)O`, the activity, negative = inhibition is 14.2% [at 11.4 µM].
`Clc1ccc(Cn2c(-c3cccnc3Cl)nc3ccccc32)c(Cl)c1`: the AC50 was 5.62 µM (active).
Consider `O=C1CSC2(CCN(CCCN3c4ccccc4Sc4ccc(Cl)cc43)CC2)N1`, for which the activity, negative = inhibition is 4.61% [at 11.4 µM].
As to `CC(=O)OC[C@@H]1O[C@H](C/C=N\O[C@@H]2O[C@H](COC(C)=O)[C@@H](OC(C)=O)[C@H](OC(C)=O)[C@H]2OC(C)=O)C=C[C@@H]1OC(C)=O`, the activity, negative = inhibition was 4.96% [at 11.4 µM].
Still for that read-out and setting: in the case of `Cc1ccc(C)c(/C(=N\N=C(N)N)C2CC2)c1` it was -5.2% [at 11.4 µM].
For `CCOC(=O)C1=C[C@@]2(CC)CCCN3CCc4c(n1c1ccccc41)[C@H]32`, the AC50 entry was “inactive”.
The same measure, in the same setting: in the case of `Cc1sc(NC(=O)C2CCCCC2)c(C#N)c1-c1ccccc1` it was 15.8 µM (active); in that of `Cc1cc(=O)oc(C)c1C(=O)N1CCCCC1`, “inactive”.
Still for that read-out and setting: under `N[C@@H](CO)C(=O)NNCc1ccc(O)c(O)c1O` stands “inactive”; under `c1ccc(C(c2ccccc2)N2CCCC3(CCNCC3)C2)cc1`, “inactive”.
With `COc1ccccc1CNc1ccnc(-c2ccccc2Cl)n1`, the activity, negative = inhibition was -21.6% [at 2.29 µM].
On to `Cc1cc(Cc2cc(Cc3cc(C)cc(C(C)(C)C)c3O)c(C)cc2C)c(O)c(C(C)(C)C)c1`, for which the AC50 was 3.16 µM (active).
The same measure, in the same setting: under `COc1ccc(-n2c(=O)cnc3cnc(Oc4ccccc4)nc32)cc1` stands “inactive”; under `CN1CCCCC1=NCCCn1cnc2c1c(=O)n(C)c(=O)n2C`, “inactive”.

What is called AC50 is the concentration at which the activity in the assay is half-maximal.
